Screening results (PubChem BioAssay)
USP1-UAF1 inh: Inhibitors of USP1/UAF1: Primary Screen | Potency, µM (doses to about 57.1 µM), without a hit: at the highest dose activity change, negative = inhibition, actives largely listed as inhibitors | recombinant USP1/UAF1, Ub-Rhodamine cleavage fluorescence | 390,000 compounds, 0.23% hits | AID 743255, 2014 | Ubiquitin carboxyl-terminal hydrolase 1 (Homo sapiens), O94782; note: % is set by controls: 0 for no effect and ±100 for the full control effect; nearly all actives have a fitted effect of over 60% in size
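High-throughput fluorogenic screen: 1nM USP1/UAF1 complex, Ub-Rho substrate 150nM final, 50mM HEPES pH 7.8 with 0.5mM EDTA, 0.1 mg/ml BSA, 1mM TCEP and 0.01% Tween-20.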
EPAC1 ag: qHTS for Agonist of cAMP-regulated guanine nucleotide exchange factor 3 (EPAC1): primary screen. Rap guanine nucleotide exchange factor 3 (Homo sapiens), O95398. EPAC1 agonist qHTS, biochemical assay; response scale: 100% = response to 6.5 mM cAMP. Potency, µM (doses to about 154 µM), for the others: top-dose activation, most hits filed as activators. 360,000 compounds, 0.073% hits; note: nearly all actives have a fitted effect of over 60% in size
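Normalized to 6.5 mM cAMP, activity reflects EPAC1-catalysed release of BODIPY-GDP from Rap1B, followed kinetically over 30 min at 480 nm excitation, 540 nm emission. Reaction contained 100 nM EPAC1, 250 nM Rap1B-BODIPY-GDP, 50 uM GDP.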
EPAC2 agonist: qHTS for Agonist of cAMP-regulated guanine nucleotide exchange factor 4 (EPAC2): primary screen; 360,000 compounds, 0.079% hits; Potency, µM (top dose mostly 154 µM), without a hit: at the top dose activation, hits mostly activators; Rap guanine nucleotide exchange factor 4 (Homo sapiens), Q8WZA2; EPAC2 activation, biochemical qHTS; response scale: 100% = 6.5 mM cAMP response; note: nearly all actives have a fitted effect of over 50% in size
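Nucleotide exchange monitored as fluorescence drop when BODIPY-GDP leaves Rap1B. Reaction: 100 nM EPAC2, 250 nM RAP1B-BODIPY-GDP, 50 uM GDP, room temperature, kinetic read over 30 min. Activity expressed relative to 6.5 mM cAMP.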
EPAC1 antagonist: qHTS for Antagonist of cAMP-regulated guanine nucleotide exchange factor 3 (EPAC1): primary screen | EPAC1 GEF assay, Rap1b-BODIPY-GDP exchange fluorescence | Potency, µM (titrated, usually from 115 µM), without a hit: at the highest dose activity change, negative = inhibition, usual class: inhibitors | 360,000 compounds, 0.14% hits;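 note: plate controls were vehicle for no effect and positive control for full effect; nearly all actives have a fitted effect of over 50% in size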
ALOX12 inh: Primary qHTS assay for inhibitors of human arachidonate 12S-lipoxygenase (ALOX12): Round 2. Polyunsaturated fatty acid lipoxygenase ALOX12 (Homo sapiens), P18054. purified 12hLO, xylenol orange hydroperoxide absorbance. Potency, µM (series often up to 108 µM), inactives show top-dose activity change, negative = inhibition, actives largely listed as inhibitors. 580,000 compounds, 1.1% hits. AID 1671190, 2021; note: % is set by controls: 0 for no effect and ±100 for the full control effect
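Hydroperoxide product was detected by ferrous iron/xylenol orange as the 573 to 405 nm absorbance ratio. Arachidonic acid at 40 uM (final) was turned over for 30 min at room temperature by 150 nM human 12hLO, pH 7.0 Hepes buffer, after 15 min compound preincubation.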
EPAC2 antagonist: qHTS for Antagonist of cAMP-regulated guanine nucleotide exchange factor 2 (EPAC2): primary screen; 360,000 compounds, 0.18% hits; Potency, µM (highest dose often 114 µM), without a hit: at the top dose activity, negative = inhibition, actives largely listed as inhibitors; AID 720708, 2013; EPAC2 GEF exchange of Rap1B-BODIPY-GDP, fluorescence; note: % is set by controls: 0 for no effect and ±100 for the full control effect; nearly all actives have a fitted effect of over 45% in size
The depositor's hits bear a star; ? = inconclusive; · = not tested or not shown; ! = a repeat was not active; [ ] = remark or other dose. The list is not random: actives were taken first. Their share in the collection is about 1.3%. Calls come from the whole dose curve; as a rule, active = well fitted curve in the direction sought with a large enough effect; inconclusive = small, poorly fitted or top-dose-only effect, or another doubt; inactive = no such curve, though single readings can be large; an effect the other way counts as inactive or inconclusive. Potency is the fitted concentration of half-maximal effect.

SMILES | USP1-UAF1 inh | EPAC1 ag | EPAC2 agonist | EPAC1 antagonist | ALOX12 inh | EPAC2 antagonist
CC1=C(C(=O)Nc2ccccc2)C(c2ccc(C)cc2)NC(=S)N1 (centres undefined) | · | · | · | · | -32% | ·
NS(=O)(=O)c1ccc(CCNS(=O)(=O)c2ccc(F)cc2)cc1 | · | · | · | · | -2% | ·
COc1ccc(CNC(=O)CN(c2cccc(Cl)c2Cl)S(=O)(=O)c2ccccc2)cc1 | · | · | · | · | 0% | ·
COC(=O)C(C(C)=O)C1=C/C(=N\S(=O)(=O)c2ccc(C)cc2)c2ccccc2C1=O (centres undefined) | -20% | 3% | -5% | -7% | · | -7%
COc1ccc(C(=O)/C=C/c2cc(OC)c(O)c(OC)c2)c(F)c1 | -19% | 6% | -4% | -25% | 45µM* | -6%
NC(=S)N/N=C/c1ccccc1[N+](=O)[O-] | -19% | 5% | 15% | -10% | 35µM* | 6%
Cc1ccc(NC2c3ncccc3C(=O)N2c2ccccc2C)cc1C (centres undefined) | 0% | -19% | 2% | ? | 10µM* | -3%
O=C(CCc1ccccc1)NNC(=S)NC(=O)c1ccc(Cl)cc1 | -1% | 7% | 8% | -1% | 13µM* | -1%
CC(C)CCn1c(SCC(=O)c2ccccc2)nc2c1c(=O)n(C)c(=O)n2C | · | · | · | · | 18µM* | ·
COc1ccc2c(c1)CC/C(=C\Nc1ccc3c(c1)OCO3)C2=O | ? | ? | ? | 10% | ? | 6%
Cc1ccc(S(=O)(=O)N2CCN(Cc3cccc4cccnc34)CC2)cc1 | · | · | · | · | 3% | ·
O=C1CC(c2ccccc2)c2ncn(-c3cc(F)ccc3F)c2N1 (centres undefined) | · | · | · | · | 5µM* | ·
c1ccc2sc(SSc3nc4ccccc4s3)nc2c1 | · | · | · | · | 5µM* | ·
Cc1ccc(N=N/C(=C\O)C(=O)c2ccncc2)cc1 | -11% | 9% | -5% | -5% | -17% | 6%
CCCc1cc(N2CCC(NCCOC(C)C)CC2)nc(C)n1 | · | · | · | · | 43% | ·
Oc1[nH]c2ccccc2c1N=Nc1ccccc1 | 28µM* | -136% | -84% | 6% | 10% | 60%
O=C(O)c1cc(-c2ccco2)nc2ccccc12 | -20% | -10% | -2% | 12% | 7.1µM* | 14%
Cc1cccc(N/N=C/c2ccncc2)c1 | -13% | 6% | 15% | 8% | 45µM* | -13%
O=C(CCCOc1ccc(Cl)cc1Cl)OCC(=O)c1ccccc1 | · | · | · | · | -18% | ·
CCCCN1CCn2c(nc3cc(NC(=O)Cn4nc(C)c5ccccc5c4=O)ccc32)C1 | · | · | · | · | 4% | ·
CCC(NC(=S)NCc1ccc(F)cc1)c1ccc(C)cc1 (centres undefined) | -16% | -2% | 16% | -25% | ? | -22%
CN1CCN(S(=O)(=O)c2ccc(NC(=S)NC(=O)c3ccc(Cl)cc3)cc2)CC1 | -23% | 5% | 7% | -7% | ? | -5%
NS(=O)(=O)c1ccc(Nc2nc(-c3ccc(F)cc3)cs2)cc1 | -21% | 2% | 22% | -9% | 40µM* | 13%
S=c1[nH]c2ccccc2n1CCOc1ccccc1 | -26% | 10% | 20% | -9% | 40µM* | -17%
COc1ccccc1-c1cnc(Nc2ccc(CN3CCN(C)CC3)cc2)c2c1CCO2 | · | · | · | · | -27%[176 µM] | ·
SMILES | USP1-UAF1 inh | EPAC1 ag | EPAC2 agonist | EPAC1 antagonist | ALOX12 inh | EPAC2 antagonist
CCC(Oc1ccccc1)C(=O)Nc1ccccc1N1CCCCC1 (centres undefined) | -26% | -3% | 7% | 3% | 5% | 13µM*
Oc1cc(O)cc(/C=C/c2ccc(O)c(O)c2)c1 | 14% | -6% | -8% | -5% | 7.9µM*! | ?
CCOC(=O)C1=C(C)NC(=O)C1(NC(=O)c1ccccc1Cl)C(F)(F)F (centres undefined) | · | · | · | · | 8% | ·
CC(C)=C1C(=O)NN(c2ccc(C)c(Cl)c2)C1=O | 1% | -13% | -6% | ? | 50µM* | -11%
Cc1cccc(NC(=O)CSc2nnc(NC(=O)CN3CCCCC3)s2)c1 | · | · | · | · | 23% | ·
Cc1ccncc1-c1c(C)nn2c1N(C(=O)Cc1ccc(Cl)cc1)CCC2 | · | · | · | · | -7%[176 µM] | ·
CCn1c(COc2ccc(Cl)cc2C)n[nH]c1=S | · | · | · | · | 14µM* | ·
C=CCSc1nc(-c2ccccc2)c(C#N)c(=O)[nH]1 | -13% | 0% | -3% | 1% | -9% | 15%
COc1ccc(CN2CCN(Cc3c[nH]c4ccccc34)CC2)cc1OC | 9% | 8% | 2% | -10% | 1.1µM* | 2%
CC(C)C[C@H](NC(=O)C1(c2ccccc2)CCN(C(=O)OC(C)(C)C)CC1)C(=O)N1CCC[C@H]1C(=O)O | -12% | 0% | -13% | ? | 0% | 79µM*
COc1ccc(-c2nc(=S)[nH][nH]2)cc1 | -19% | 1% | -1% | 11% | ? | 13%
O=C1CC2(C(=O)N(CC3CCCCC3)c3ccccc32)c2cnn(-c3ccccc3)c2N1 (centres undefined) | · | · | · | · | -12% | ·
O=C(Nc1ccc(Cl)cc1)c1nc2c(o1)CCN(Cc1ccc3cn[nH]c3c1)CC2 | · | · | · | · | 21%[176 µM] | ·
Clc1ccc2oc([C@H]3CCN(Cc4cccs4)C3)nc2c1 | · | · | · | · | -19%[176 µM] | ·
Cc1ccccc1C(=O)/C(C#N)=N/Nc1c(C)n(C)n(-c2ccccc2)c1=O | -4% | -11% | -68% | -7% | ? | 79µM*
CC1=Nc2cc(C(=O)NC3CCCC3)ccc2Sc2ccc(Br)cc21 | -7% | · | · | · | 0% | ·
OCC1CN(C2CCC2)CC12CCN(Cc1cc(F)ccc1F)CC2 (centres undefined) | · | · | · | · | 60% | ·
CC(Nc1ccc([N+](=O)[O-])cn1)c1ccc(Cl)cc1Cl (centres undefined) | · | · | · | · | 56µM* | ·
O=C(O)c1ccc(S(=O)(=O)/N=C2\C=C(Nc3ccccc3F)C(=O)c3ccccc32)cc1 | 2.5µM* | 5% | 30% | 22µM* | ? | ?
COc1ccc(NC(=O)NNC(=O)C(C)Oc2ccc(C(C)C)cc2)c(OC)c1 (centres undefined) | -16% | -6% | 3% | 20% | 121% | -2%
COc1cncc(Nc2ncc(-c3ccccc3OC)c3c2OCC3)c1 | · | · | · | · | 22%[176 µM] | ·
COc1ccc(C(=O)Nc2ccc(NC(=O)c3cccs3)cn2)cc1 | -17% | 4% | 2% | -2% | ? | -13%
Cc1cccc(NC(=S)NN=C2CCCC2)c1C | · | · | · | · | 28µM* | ·
